From PubChem BioAssay
In the library only some 6.1% were active in any assay of this set; here they are far more common.
D1 agonist – human D1 receptor agonism; HEK293 T-REx D1 cells, calcium flux, agonist mode; AID 504660; activation, % at 2 µM; 360,000 compounds, 1% hits; in the data active = activation above about 30%
Target sequence (P21728 whole entry, looked up): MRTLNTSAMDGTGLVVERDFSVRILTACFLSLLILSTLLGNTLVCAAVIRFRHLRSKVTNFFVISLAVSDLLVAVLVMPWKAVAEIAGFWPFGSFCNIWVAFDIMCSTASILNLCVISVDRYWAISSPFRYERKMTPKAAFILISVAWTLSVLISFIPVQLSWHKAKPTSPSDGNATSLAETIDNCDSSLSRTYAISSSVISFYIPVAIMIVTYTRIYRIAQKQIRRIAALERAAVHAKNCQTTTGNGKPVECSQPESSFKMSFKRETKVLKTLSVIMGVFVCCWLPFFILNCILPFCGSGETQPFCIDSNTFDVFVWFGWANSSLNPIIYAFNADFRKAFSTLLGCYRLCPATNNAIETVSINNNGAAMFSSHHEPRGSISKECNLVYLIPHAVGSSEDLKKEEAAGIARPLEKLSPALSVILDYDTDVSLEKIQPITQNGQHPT
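Inducible HEK293 T-REx D1 cells, force-coupled to calcium signalling, were plated at 4000 cells/well with tetracycline and held overnight at 30 C. After no-wash calcium dye loading, compound-evoked calcium rise over 180 s flagged agonists.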
D3 antag – antagonists of human D3 dopamine receptor; P35462; max response, negative = inhibition, %; D3R cells, DiscoveRx beta-arrestin luminescence, antagonist mode; stronger effect = lower value; 360,000 compounds, 2.5% hits; in the data active = max response below about -50%; inconclusive = no clear call, values can overlap the other calls
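Cells expressing the human receptor were seeded at 1500 cells/well, incubated overnight at 37 degrees C in 5% CO2, then exposed to library compounds with dopamine controls for 90 minutes at 37 degrees C before luminescent detection.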
DRD3 agonist – activates the human D3 dopamine receptor | max activation, % | AID 652048 | D3R DiscoveRx beta-arrestin cells, luminescence, 90 min | P35462 | 410,000 compounds, 0.58% hits; in the data active = max activation above about 30%
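Agonist mode: compounds and dopamine controls were applied to plated cells for 90 min at 37 degrees C after an overnight attachment at 1500 cells/well. Luminescent read-out followed 30 - 60 minutes at room temperature with DiscoveRx detection reagent.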
D1 antagonist – antagonists of human D1 dopamine receptor; P21728; HEK293 TREx D1 cells, calcium flux, dopamine EC80; stronger effect = lower value; activity change, negative = inhibition, % at 10 µM; 360,000 compounds, 3.2% hits; in the data active = activity change below about -30%
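Inducible Hek293 Trex D1 cells (tetracycline, overnight, 30 C). Calcium dye 30–90 min RT. Antagonist mode: EC80 dopamine added after 180 s compound read.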
D1 potentiator – enhances dopamine response at the human D1 receptor; 360,000 compounds, 0.036% hits; HEK293 TREx D1 cells, calcium flux, dopamine EC20 potentiation; potentiation, % at 10 µM; in the data active = potentiation above about 30%
Hits are given with their value; n = inactive; u = inconclusive; x = no result shown.

SMILES	D1 agonist	D3 antag	DRD3 agonist	D1 antagonist	D1 potentiator
N#Cc1cc2c(nc1SCc1ccccc1)CCCCC2	n	n	n	n	n
Cc1c(-c2cccc(NC(=O)Nc3ccccc3)c2)nc2ncccn12	n	x	n	-56.4	n
CCN(CC)S(=O)(=O)c1cccc(S(=O)(=O)c2cccc(S(=O)(=O)N(CC)CC)c2)c1	n	n	36	n	n
CC(=O)N1CCc2cc(Br)cc(S(=O)(=O)NCCc3ccc(Cl)cc3)c21	n	x	n	n	n
CC(C)(C)c1ccc(-c2nc(SCCCOc3ccccc3)n3[nH]c(=O)cc3n2)cc1	n	x	n	n	n
COc1ccc([C@H]2CC(=O)C=C(c3cc4ccccc4s3)C2)cc1OC	n	n	31.9	-48.3	n
Cc1ccc(Cl)cc1N1CCN(C(=O)c2c(C)oc3ncnc(N4CCCCC4)c23)CC1	n	x	n	n	n
Cc1ccc(S(=O)(=O)c2cn(CC(=O)Nc3ccc(Cl)cc3)c3ccc(F)cc3c2=O)cc1C	n	x	n	n	n
CC(=O)c1ccc2c(c1)N(Cc1ccc3ccccc3c1)C(=O)C(C)S2 (configuration not stated)	x	-74.8	n	x	x
COc1cc(CNCc2cccs2)ccc1OCc1ccccc1	n	n	n	n	n
O=C(Nc1cccc(Cl)c1)OCCOC(=O)Nc1cccc(Cl)c1	x	n	n	x	x
COc1ccc(C(=O)NCC(c2ccc3c(c2)OCO3)N2CCOCC2)cc1OC (configuration not stated)	n	x	n	n	n
CCN(CC)S(=O)(=O)c1ccc(C)c(C)c1	n	n	n	n	n
CCCCCC(=O)Nc1ccc(NC(=O)c2cc3ccccc3o2)c(OC)c1	n	x	n	n	n
CC(C)(C)NC(=O)NC(=O)COC(=O)c1cccc(OC(F)F)c1	n	n	n	-31.1	n
O=c1[nH]c(-c2ccccn2)nc2ccccc12	n	-74	n	n	n
COc1cc(/C=C2\CC/C(=C\c3cc(OC)c(O)c(OC)c3)C2=O)cc(OC)c1O	n	-73.6	n	n	n
Cc1ccc(NC(=O)CCCn2c3ccccc3c(=O)c3cc(C)ccc32)c(Br)c1	n	x	39.1	n	n
Cn1c(=O)c2c(nc(CN3CCN(C(c4ccccc4)c4ccccc4)CC3)n2CC(N)=O)n(C)c1=O	n	-50	n	n	n
COc1ccc(NC(=O)NNC(=O)CCc2ccc(O)c(O)c2)cc1OC	n	n	51.1	n	n
O=c1[nH]c2ccc(Cl)cc2c(-c2ccccc2)c1CN1CCOCC1	n	-58	n	n	n
COc1cc(OC)cc(C(=O)Nc2cc3c(cc2N2CCCC2)n(C)c(=O)c(=O)n3C)c1	n	x	n	n	n
C[C@@H](C(=O)Nc1ccc2ccccc2c1)[C@@H]1C[C@@]1(C)[C@@H](NC(=O)c1cnccn1)c1ccccc1	n	-75	n	-30	n
CCOc1ccc(CNC(=O)C2=Cc3cc(Br)ccc3OC2)cc1OC	n	x	n	-38	n
CCOC(=O)c1ccccc1NC(=O)CSc1nc(=O)[nH]c2c1CCCC2	n	x	n	x	n
SMILES	D1 agonist	D3 antag	DRD3 agonist	D1 antagonist	D1 potentiator
O=C(Cn1nc(-c2ccccc2)c2c(c1=O)CCCC2)Nc1ccc(F)c(Cl)c1	n	x	n	n	n
Cc1ccc(CNC(=O)CSc2nc3ccsc3c(=O)n2-c2ccc(Br)cc2)cc1	n	x	n	n	n
C=CCSc1nnc(NC(=O)COc2ccc3ccccc3c2)s1	n	-65.9	n	n	n
O=C(Nc1nnc(S(=O)(=O)N2CCCc3ccccc32)s1)c1ccccc1Br	n	x	n	n	n
CCC(c1nnnn1C1CCCC1)N1CCN(C/C=C/c2ccccc2)CC1 (configuration not stated)	x	-60.8	n	x	x
CC(C)OC(=O)NCCOC(=O)Nc1cccc(Cl)c1	n	u	n	-31	n
O=C(NCc1ccccc1Cl)c1nnc(Cc2ccc(Cl)cc2)o1	n	x	n	n	n
Cc1cccc2nc(Cn3c(=O)n(-c4ccc(Cl)cc4)c(=O)c4c5c(sc43)CCC5)cc(=O)n12	n	x	n	n	n
Oc1ccc(C(=S)N2CCN(c3cccc(Cl)c3)CC2)cc1	n	n	n	n	n
Cc1ccc2ncc(C(=O)NC(C)c3ccccc3)c(=O)n2c1 (configuration not stated)	n	x	n	-34	n
COc1cccc(-c2ccc3c(N)c(C(=O)c4ccc(Br)cc4)sc3n2)c1	80.5	x	n	n	n
Cc1ccc(C)c(CN2CCC(CNC(=O)Nc3ccc(F)c(Cl)c3)CC2)c1	n	-66	n	n	n
CC(=O)Nc1ccc(S(=O)(=O)NC2=NCN(C(C)C)CN2)cc1	n	x	n	n	n
CCCn1ccc2c(OCC(=O)Nc3cc(C)ccc3C)cccc2c1=O	45.5	x	n	x	n
O=C(Cc1ccccc1Cl)Nc1cc(S(=O)(=O)N2CCOCC2)ccc1N1CCOCC1	n	n	n	n	n
COc1ccc(N2CCN(C(=O)c3cn(CC4CCCCC4)nn3)CC2)cc1	n	n	n	-34	n
O=C(NCc1cccnc1)/C(=C/c1ccc(-c2ccc(Cl)cc2)o1)S(=O)(=O)c1ccccc1	n	u	n	n	n
COc1ccc(OCC(=O)Nc2ccc(S(=O)(=O)N(C)c3ccccc3)cc2)cc1	n	n	n	n	n
O=C(c1ccccc1)c1ccc(OCC(O)CNCc2cccc(Cl)c2)cc1 (configuration not stated)	42.6	n	n	n	n
COc1ccc(-n2ccnc(NCCc3ccc(S(N)(=O)=O)cc3)c2=O)cc1	n	x	n	n	n
Cc1[nH]n(-c2ccccc2)c(=O)c1C(C[N+](=O)[O-])c1ccc(F)cc1 (configuration not stated)	n	n	n	n	n
Cc1ccc(C(=O)/C=C/c2cc(Br)cc(Br)c2O)o1	43	n	n	n	n
CC(C)NS(=O)(=O)c1ccc2nc(NC(=O)c3cncc(Br)c3)sc2c1	n	x	n	-52	n
Cc1ccc2c(c1)N(C(=O)CCC(=O)NCCN1CCOCC1)CC(C)O2 (configuration not stated)	n	n	n	-36.3	n
O=C(OC1CCOC1=O)c1cccc(S(=O)(=O)Nc2cccc(Cl)c2)c1 (configuration not stated)	n	n	n	-32	n
O=C(Nc1ccc(-c2cn3cccnc3n2)cc1)c1ccccc1F	n	x	n	n	n
CC(=O)N1CCCc2cc(S(=O)(=O)N(C)CC(=O)Nc3cccc(C)c3C)ccc21	n	x	n	n	n
Cc1ccc(CNC(=O)CNC(=S)N(Cc2ccccc2)Cc2ccccc2F)cc1	n	n	n	-30	n
